Source: PubChem BioAssay AID743126 (The Scripps Research Institute Molecular Screening Center, 2013)
Out of some 370,000 compounds screened, about 2,100 (0.57%) were called active. The sample holds actives, similar compounds and a random draw of the others, so the mix is not that of the screen.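 The calls were made as follows: active = inhibition above mean plus 3 SD of compounds lying within the high and low control bounds (cut at about 19% in these data); inactive = the rest.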

Target: Group 3 secretory phospholipase A2 (Homo sapiens) (UniProt Q9NZ20)
Sequence (Q9NZ20 whole entry, looked up): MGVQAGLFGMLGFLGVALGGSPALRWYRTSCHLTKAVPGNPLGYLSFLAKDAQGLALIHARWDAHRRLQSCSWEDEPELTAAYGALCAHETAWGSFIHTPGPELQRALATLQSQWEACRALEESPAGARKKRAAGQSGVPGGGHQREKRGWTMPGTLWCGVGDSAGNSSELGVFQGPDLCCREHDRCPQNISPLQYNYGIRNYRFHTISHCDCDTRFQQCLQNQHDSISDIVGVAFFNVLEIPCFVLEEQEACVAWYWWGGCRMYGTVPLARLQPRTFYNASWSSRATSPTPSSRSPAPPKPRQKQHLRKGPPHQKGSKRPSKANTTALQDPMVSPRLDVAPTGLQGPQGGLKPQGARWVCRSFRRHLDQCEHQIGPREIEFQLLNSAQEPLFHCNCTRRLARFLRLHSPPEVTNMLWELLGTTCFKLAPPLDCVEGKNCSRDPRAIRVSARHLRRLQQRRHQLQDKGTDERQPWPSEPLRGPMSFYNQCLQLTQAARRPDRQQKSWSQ
Experiment: HGIII-sPLA2 enzyme inhibition – biochemical, QFRET, BODIPY PC-A2 liposome substrate, primary screen (AID 743126);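 also: 0% = median of test compound wells and 100% = no enzyme DMSO wells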
Settings: QFRET BODIPY PC-A2 liposome hydrolysis, fluorescence; at 12.2 µM; stronger effect = higher value

| Structure (SMILES) | inhibition |
| --- | --- |
| COCCn1c(SCC(=O)Nc2cc(Cl)ccc2OC)nc2c(c1=O)SC(C)C2 (stereo unspecified) | -0.04% (inactive) |
| COc1cccc(CNC(=O)C2CCCN(c3nc4ccccc4o3)C2)c1OC (stereo unspecified) | 10.2% (inactive) |
| O=C(C1CCCN1S(=O)(=O)c1ccccc1)N1CCc2ccccc2C1 (stereo unspecified) | -2.35% (inactive) |
| CC1CCN(C(=S)NC(=O)c2ccccc2Br)CC1 | 16.3% (inactive) |
| CCOC12CC(C)(C)CC(C)(CC3=C1C(=O)CC(C)(C)C3)C2 (stereo unspecified) | 24.1% (active) |
| c1coc(CCNc2ncnc3ccc(-c4ccc5c(c4)OCO5)cc23)c1 | -19.4% (inactive) |
| CCCc1cc(-c2n[nH]c(=S)n2Cc2ccccc2)cs1 | 2.87% (inactive) |
| O=S1(=O)c2ccc(N3CCN(Cc4ccccc4F)CC3)cc2Oc2ccccc2CN1Cc1cn(Cc2ccc(Cl)cc2)nn1 | -0.32% (inactive) |
| COc1ccnc(NC(=S)N2CCN(c3ncc(C(F)(F)F)cc3Cl)CC2)c1 | 23.3% (active) |
| CCN(CC)S(=O)(=O)c1cc(C(=O)Nc2ccccn2)ccc1C | -0.99% (inactive) |
| Cn1c2c(c(=O)n(C)c1=O)C1c3ccccc3OCC1C(C)(C)O2 (stereo unspecified) | 20.6% (active) |
| COc1cc(/C=N/n2c(C)n[nH]c2=S)ccc1OCc1ccccc1 | 20.9% (active) |
| CC1=CC(C)(C)NC(=S)N1c1ccccc1 | 20.1% (active) |
| CC(=O)Oc1ccc2c(c1)C(=O)c1ccccc1C2=O | 20.7% (active) |
| CCCCNC(=O)C[C@@H]1C(=O)N(CCc2ccc(Cl)cc2)C2=CCCC[C@]21C(=O)OCC | -11% (inactive) |
| Cc1ccccc1NC(=O)C1CCN(C(=O)NC2CCCCC2)CC1 | -4.04% (inactive) |
| C[C@H]1[C@H](NC(=O)c2cccc(N(C)C)c2)CC[C@@]23CCCN2C(=O)CCC[C@@H]13 | -4.79% (inactive) |
| NC(Cc1ccccc1)c1csc(Nc2cc(Oc3ccccc3)ncn2)n1 (stereo unspecified) | 30.9% (active) |
| Cc1ccc(NC(=O)CN(C)Cc2ccc(F)cc2)c([N+](=O)[O-])c1 | -1.08% (inactive) |
| Cc1cc(-n2nc(C)cc2C)n2ncc(-c3ccccc3)c2n1 | 21.3% (active) |
| CC1Oc2ccccc2N(Cc2cccnc2)C1=O (stereo unspecified) | 7.65% (inactive) |
| CCCOc1ccc(Oc2c(Cl)cnn(Cc3cccc4ccccc34)c2=O)cc1 | 3.84% (inactive) |
| COc1ccc(CCNC(=O)CCC(=O)NC2CCCCC2)cc1OC | 3.45% (inactive) |

| Structure (SMILES) | inhibition |
| --- | --- |
| Cc1ccc(C(=O)Nc2nc(N)n(-c3ccccc3)n2)cc1 | 12.6% (inactive) |
| C[C@@H]1CN([C@@H](C)CO)C(=O)c2cccc(NC(=O)Nc3cccc4ccccc34)c2O[C@H]1CN(C)S(=O)(=O)c1ccccc1F | -21.9% (inactive) |
| Cc1cccc(-n2cnc(C(=O)Nc3cccnc3)c2)n1 | 8.64% (inactive) |
| C=C(C)C1CC23C(=O)C4(C(=O)c5ccccc5)C[C@@]5(C)CCC(CC2C1(C)C)(C4=O)C35OC (stereo partly specified) | 4.03% (inactive) |
| CCOC(=O)[C@]12CCCC=C1N(Cc1ccc(OC)cc1)C(=O)[C@@H]2CC(=O)N1CCOCC1 | 3.77% (inactive) |
| COCCn1c(SCC(=O)Nc2cc(OC)ccc2OC)nc2c(c1=O)SC(C)C2 (stereo unspecified) | 20.3% (active) |
| CCn1c(SCC(=O)Nc2ccccc2F)nc2c(c1=O)SC(C)C2 (stereo unspecified) | 0.02% (inactive) |
| COc1cccc(CNC(=O)CCN2C(=S)NC(C)(C)CC2C)c1 (stereo unspecified) | 6.8% (inactive) |
| O=S(=O)(Nc1ccccn1)c1cccc(S(=O)(=O)c2ccc(Cl)cc2)c1 | -7.39% (inactive) |
| C/C(=N\NC(=O)CSc1nc2ccccc2c(=O)n1-c1ccccc1C)c1cccs1 | 25.2% (active) |
| FC(F)(F)c1cccc(NC(=S)OC2CCC23CCC(c2ccccc2)CC3)c1 (stereo unspecified) | -7.1% (inactive) |
| C#CCNC(=O)C[C@H]1C[C@@]2(C(=O)OC)C(=C[C@H](C(C)C)O[C@@H]2C2CC2)N(Cc2ccco2)C1=O | 3.7% (inactive) |
| COC(=O)C12C=C3CC(c4ccccc4)=C3C(=O)N1Cc1[nH]c3ccccc3c1C2 (stereo unspecified) | -7.07% (inactive) |
| COc1ccc(C(=O)NCCSc2ccccc2C)cc1 | -6.45% (inactive) |
| Cc1nc(CNc2ncnc3ccc(-c4ccc5c(c4)OCO5)cc23)cs1 | -8.39% (inactive) |
| C/C(Cc1ccccc1)=N\NC(=O)CNC(=O)c1ccc2c(c1)OCCO2 | -4.8% (inactive) |
| Cc1ccc(C2CC(c3cccc(Br)c3)n3nc(N)nc3N2)cc1 (stereo unspecified) | 9.36% (inactive) |
| COC(=O)C1CN(CC(C)C)CCS(=O)(=O)N1Cc1ccc(F)cc1 (stereo unspecified) | 5.81% (inactive) |
| C=CCN1C(C(=O)OC)CN(Cc2cn(Cc3ccccc3)nn2)CCS1(=O)=O (stereo unspecified) | 1.48% (inactive) |
| CC(=O)c1cc(C#N)c(N2CC(C)OC(C)C2)nc1C (stereo unspecified) | 10.2% (inactive) |
| COc1cc(OC)cc(-c2nc3nc(C)c(CCC(=O)NCc4ccco4)c(C)n3n2)c1 | 9.12% (inactive) |
| COC(=O)[C@@]12CCCCC=C1N(CCc1ccc(Cl)cc1)C(=O)[C@H]2CC(=O)NCc1ccc(OC)c(OC)c1 | -15% (inactive) |
| CCC(=O)Nc1ccc2c(c1)C(=O)N(C)[C@@H]1CC[C@@H](CC(=O)NCCc3ccccc3)O[C@H]1CO2 | 4.64% (inactive) |

| Structure (SMILES) | inhibition |
| --- | --- |
| COC(=O)C[C@H]1CC[C@H]2[C@H](COc3ccc(NC(=O)C4CC4)cc3C(=O)N2C)O1 | -1.19% (inactive) |
| Cc1c[nH]c2cccc(-c3ccc(Cl)cc3)c12 | -16.5% (inactive) |
| CC(C)OC(=O)c1ccc(NCc2cc(O)ccc2O)cc1Cl | 32.5% (active) |
| COc1ccc(S[C@]2(C(=O)N(C)C)CC(=O)N(c3ccc(OC)cc3)[C@@H]2c2ccc(OC)cc2)cc1 | -13.3% (inactive) |
| O=C(CCCCCN1C(=O)C2C3C=CC(C3)C2C1=O)Nc1ccccc1 (stereo unspecified) | -2.11% (inactive) |
| CN1C(=O)c2cc(NS(C)(=O)=O)ccc2OC[C@@H]2O[C@@H](CC(=O)NCc3ccc(-c4ccccc4)cc3)CC[C@H]21 | -2% (inactive) |
| Cc1ccc(-c2nnc(SCC(=O)Nc3ccc(Oc4ccccc4)cc3)n2Cc2ccco2)cc1 | -6.88% (inactive) |
| CC(C)(C)c1cc2cccnc2n1Cc1cccc(F)c1 | 20.9% (active) |
| COc1ccc(C(N)c2csc(NC(=O)Nc3cccc(C(F)(F)F)c3)n2)cc1 (stereo unspecified) | 27.4% (active) |
| Cc1ccc(NCc2n[nH]c(=S)n2-c2ccccc2)cc1Cl | 12.3% (inactive) |
| Cc1ccc(Nc2ccccc2N)cc1 | -1.96% (inactive) |
| O=C(CSc1nc2sc3c(c2c(=O)n1-c1ccccc1)CCCC3)NN=Cc1ccc(OCc2ccccc2)cc1 | -1.3% (inactive) |
| C=CCN(Cc1ccc2c(c1)OCO2)C(C#CC1CC1)C(C)(C)C (stereo unspecified) | 7.02% (inactive) |
| COc1ccc(C(=O)NNC(=S)NC(=O)c2ccccc2)cc1 | 31.9% (active) |
| COCCN(C(=O)c1ccco1)c1nnc(-c2ccc(OC)cc2)s1 | -1.24% (inactive) |
| Nc1ccc2nn(-c3ccc(Cl)cc3)nc2c1 | 0.58% (inactive) |
| COc1ccc(-n2c(COc3ccccc3)nnc2SCC(=O)Nc2ccc3c(c2)OCO3)cc1 | -23.7% (inactive) |
| Cc1c(C(C)c2ccccc2O)[nH]c2ccccc12 (stereo unspecified) | -10.4% (inactive) |
| CSc1ccc(NC(=O)N2CC(C)OC(C)C2)cc1 (stereo unspecified) | 10.2% (inactive) |
| COc1ccc(-c2ccc(Nc3ccc(S(=O)(=O)N4CCCC4)cc3)nn2)cc1OC | 27.2% (active) |
| CC(C)(C)C(=O)c1c(N)[nH]c(C(=O)c2ccccc2)c1-c1ccc(F)cc1 | 5.32% (inactive) |
| CC(C)c1ccc(Nc2nnc(SCC(=O)c3nnc(-c4ccccc4)o3)s2)cc1 | 22.6% (active) |
| C=CCOc1ccc(/C=N/n2cncn2)cc1OC | 2.27% (inactive) |

| Structure (SMILES) | inhibition |
| --- | --- |
| CC(=O)C1(C(=O)Nc2nccs2)CC(c2ccccc2C(F)(F)F)=NO1 (stereo unspecified) | -9.84% (inactive) |
| Brc1ccccc1C1N=C(c2ccccc2)NO1 (stereo unspecified) | 9.79% (inactive) |
| CCOC(=O)c1cccc(NC(=O)CN(C)S(=O)(=O)c2ccc(-c3cocn3)s2)c1 | -2.93% (inactive) |
| CCN(C(=O)[C@@H](C1CC1)[C@@H](O)c1ccc2ccccc2c1)c1ccccc1 | 4.03% (inactive) |
| O=C(Nc1ccc(Br)cc1)OCCN1C(=O)CCC12CCC(c1ccccc1)CC2 (stereo unspecified) | -1.44% (inactive) |
| CCC(=O)Nc1ccc2c(c1)C(=O)N(C)[C@H]1CC[C@H](CC(=O)NCCOC)O[C@@H]1CO2 | -9.58% (inactive) |
| Cc1ccc(-n2c(SCC(=O)Nc3ccc(S(=O)(=O)Nc4nccs4)cc3)nnc2-c2ccccn2)cc1 | -36.9% (inactive) |
| COC(=O)c1ccccc1-n1cc(COC(=O)NCCc2ccccc2)nn1 | 6.94% (inactive) |
| Oc1ccc2ccccc2c1N=Nc1nccs1 | 19.4% (active) |
| C/C(=N\Nc1ccc(Cl)nn1)c1ccccc1O | 23.4% (active) |
| Cc1ccc(NC(=O)C2CC2c2ccccc2)cc1 (stereo unspecified) | -0.8% (inactive) |
| CCOC(=O)C(CC)Sc1ncnc2c1nnn2-c1ccc(F)cc1 (stereo unspecified) | -1.68% (inactive) |
| CCOc1ccc(NS(=O)(=O)c2ccc(C)c(C(N)=O)c2)cc1 | 2.14% (inactive) |
| CC(NS(=O)(=O)c1ccc(OCC(=O)N2CCCC2)cc1)c1ccccc1 (stereo unspecified) | 5.02% (inactive) |
| COc1ccc2c(c1)c(=Cc1ccc(N(C)C)cc1)c1cc(-c3ccccc3)[n+](C)n12 | 31.7% (active) |
| COC[C@@H]1CCCN1c1ccc2c(c1)O[C@H](C)CCN(C1CC1)S2(=O)=O | -5.4% (inactive) |
| CN[C@H]1C[C@H]2c3cc(N4CCOCC4)ccc3CCN2C[C@H]1[C@H](C)O | 7.01% (inactive) |
| O=C(COc1ccc(S(=O)(=O)NCCc2ccccc2)cc1)N1CCCC1 | -5.12% (inactive) |
| CC(=O)Nc1ccc(Oc2ccc3c(c2)C(=O)NC3=O)cc1 | 1.41% (inactive) |
| O=C(NCc1ccc(Cl)cc1)C1CCCN(c2nc3ccccc3o2)C1 (stereo unspecified) | 0.81% (inactive) |
| CC(=O)Nc1nc2ncccn2c1-c1ccc(C(F)(F)F)cc1 | 11.9% (inactive) |
| Cc1ccc(S(=O)(=O)NCc2nc3ccccc3c(=O)n2N)cc1 | 2.93% (inactive) |
